For 100 compounds, Potency and activity change, negative = inhibition results are on record in PubChem BioAssay AID893 (National Center for Advancing Translational Sciences (NCATS), 2007).

Several values for one entry are separate records, joined by “and”; a condition that tells them apart may be missing. Identical values can stand only once. About 5,700 (7.6%) of roughly 75,000 compounds were called active. About 7% were inconclusive and are not listed. The call rests on the fitted dose curve; in most records, active means well fitted inhibition curve with a large enough effect; inconclusive means small, poorly fitted or top-dose-only effect; inactive means no such curve, though single readings can be large or run the other way. The entries come from a sample that favours actives as a whole. Entries that show only a call come without a potency.
Potency means the concentration at half of the fitted maximal effect.

This assay deals with 3-hydroxyacyl-CoA dehydrogenase type-2 (Homo sapiens) (UniProt Q99714). Put plainly: qHTS Assay for Inhibitors of HSD17B4, hydroxysteroid (17-beta) dehydrogenase 4. Further: nearly all actives have a fitted effect of over 70% in size. The conditions noted are these: recombinant HSD17B10, NADH fluorescence kinetic; series mostly up to 57.1 µM. A digest of the protocol: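 20 nM HADH2, pH 9.0 Tris/Tween; cpd preinc 15 min RT; start w/ 1 mM NAD+ + 90 uM b-hydroxybutyryl-CoA; kinetic fluor ex360/em450 q30s x 4 min; delta last-first.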
In general terms: Quantitative high-throughput screening tests each substance at several concentrations.
As to `O=c1c2[nH]c3ccc(Cl)cc3c2ncn1Cc1ccccn1`, the Potency entry was “inactive”. In the case of `COc1cccc(OCCOc2cccc(/C=N/n3cnnc3)c2)c1`, the Potency entry is “inactive”. As for `Cn1c(=O)n(C)c2cc(CNc3ccc(N4CCOCC4)c(C(=O)O)c3)ccc21`, the Potency was 25.1 µM (active). `O=C1CN(C(=O)COC(=O)C2CC(=O)N(Cc3ccco3)C2)c2ccccc2N1` (stereo not given): the Potency result is “inactive”.

Turning to `COC(=O)c1cn(-c2ccccc2)nc1-c1cccnc1`, the Potency result is “inactive”. On to `CCOC(=O)N1CCN(C(=O)CNC(=O)Cc2ccc(Cl)cc2)CC1`, for which the Potency entry is “inactive”.

With `COc1c(C(C)C)oc2cc3oc(=O)ccc3cc12`, the Potency result was “inactive”.

For the compound `CCOC(=O)CSC1=C(C#N)C(c2ccco2)C(C(=O)OCc2ccccc2)=C(C)N1` (stereo not given), the Potency result is “inactive”. As to `Cc1ccccc1CN1CCN(CC(=O)NCc2ccccn2)C1=O`, the Potency result was “inactive”. With `Cc1ccnc(-n2sc3ccccc3c2=O)n1`, the Potency is 3.16 µM (active). The same measure, in the same setting: with `CCOC(=O)c1ccc2[nH]c(C)c(CN3CCN(C)CC3)c(=O)c2c1` the entry was “inactive”; with `COc1cccc(OC)c1C(=O)Nc1nnc(C(C)C)s1`, “inactive”. In the case of `COCCn1c(CN2CCC(Cc3ccccc3)CC2)nc2c1c(=O)n(C)c(=O)n2C`, the Potency result is “inactive”.

As for `CC(C)N(CCNC(=O)c1ccc(-n2c(=O)c(=O)[nH]c3ccccc32)cc1)C(C)C`, the Potency result is “inactive”. Regarding `O=C(O)c1nn(-c2ccc(Cl)cc2)c2c1C(=O)c1ccccc1C2=O`, the activity change, negative = inhibition was -2.81% [at 11.4 µM] (inactive). Regarding `CCN(CC)S(=O)(=O)N1CCC(C(=O)NC(C)CCc2ccccc2)CC1` (stereo not given), the Potency result is “inactive”. For `CN1CCN(c2ncc3nc(-c4ccc(Cl)cc4)c(=O)n(-c4ccccc4)c3n2)CC1`, the Potency is 25.1 µM (active). Turning to `c1ccc2c(Nc3ccncc3)nc(-c3ccoc3)nc2c1`, the Potency was 20 µM (active).

Regarding `CC(C)(O)CCC(O)[C@@](C)(O)C1CC[C@]2(O)C3=CC(=O)C4CC(O)C(O)C[C@]4(C)C3CC[C@]12C` (stereo not given in full), the Potency entry was “inactive”. Consider `Fc1ccc(-c2nnc3sc(-c4ccc5c(c4)OCO5)nn23)cc1`, for which the Potency result was “inactive”.

As for `CN1CCN(c2cc(=O)n(-c3ccc(Cl)cc3)c(=O)[nH]2)CC1`, the Potency result is “inactive”.

In the case of `O=C(Nc1cnn(Cc2ccc(Cl)cc2)c1)C1CCCC1`, the Potency entry was “inactive”. In the case of `CN(C)CCCNC(=O)c1ccc2[nH]c3ccccc3c2c1`, the Potency was 20 µM (active). Turning to `Cc1ccc(NC(=O)CS(=O)CC(=O)N(c2ccccc2)C(C)C(=O)NC2CCCC2)cc1` (stereo not given), the Potency entry is “inactive”. Regarding `c1cc(-n2cnnn2)ccc1NC1=NCCC1`, the Potency result was “inactive”.

For the compound `CCn1c(COc2ccccc2)nnc1SCC(=O)Nc1ccc2c(c1)OCCO2`, the Potency entry is “inactive”. Turning to `N#Cc1cccc(CSc2nnc(CCCO)n2-c2ccccc2)c1`, the Potency entry was “inactive”.

On to `CCN(CCCCOC(=O)c1ccc(OC)c(OC)c1)C(C)Cc1ccc(OC)cc1` (stereo not given), for which the Potency result is “inactive”.

For `O=C(O)c1cccc(S(=O)(=O)NCCO)c1`, the activity change, negative = inhibition is 10% [at 11.4 µM] (inactive). For the compound `COc1ccc(S(=O)(=O)N(CCCN2CCCC2=O)Cc2cc3c(C)ccc(C)c3[nH]c2=O)cc1`, the Potency entry was “inactive”. `N[C@H](C(=O)O)c1ccc(C(=O)O)c(O)c1`: the Potency is 39.8 µM (active).

Consider `CCCCn1c(CN2CCN(CCO)CC2)nc2ccccc21`, for which the Potency entry is “inactive”.

On to `C=C1C([C@@]2(C)C(OC(C)=O)CC(=O)O[C@@](C)(COC(C)=O)C2CC(=O)OC)C(OC=O)C(OC(=O)C(O)C(C)CC)[C@]2(C)C(c3ccoc3)CC(=O)C12O` (stereo not given in full), for which the Potency entry was “inactive”. In the case of `Cc1ccccc1NC(=O)NCc1ccco1`, the Potency result is “inactive”. Take `Cn1c(=NC(=O)CSCC(=O)N2CCCCC2)sc2ccccc21`: the Potency entry was “inactive”. As for `CCCCCN(C(=O)NC(=O)Nc1ccccc1C)S(C)(=O)=O`, the Potency result is “inactive”. For `COc1cccc(N2CC(C(=O)Nc3c(C)cccc3C)CC2=O)c1` (stereo not given), the Potency entry was “inactive”. As to `COC(=O)[C@@]1(Cc2ccccc2)[C@H]2c3cc(C(=O)N(C)C)n(CCSCCO)c3C[C@H]2CN1C(=O)c1ccccc1`, the Potency entry was “inactive”. `c1ccc2[nH]c(-c3nc4ccccc4[nH]3)nc2c1`: the Potency was 25.1 µM (active). For the compound `COc1ccc(C(c2nnnn2C2CCCCC2)N2CCN(c3ccccc3F)CC2)cc1` (stereo not given), the Potency entry was “inactive”. Regarding `CCC1=C/C(=C\c2ccc3c(c2)OCO3)C(=O)S1`, the Potency is 25.1 µM (active). Take `COc1ccc(CC(=O)c2ccc(O)cc2O)cc1OC`: the Potency entry is “inactive”. As for `Cn1c(N)c(C(=O)COC(=O)c2cc(C(F)(F)F)nc3c(C(F)(F)F)cccc23)c(=O)n(C)c1=O`, the Potency entry is “inactive”. `Cc1ccc(NC(=O)c2cc(-c3ccc(C)o3)nc3ccccc23)nc1`: the Potency was 31.6 µM (active).

For `COC(=O)[C@@H]1C[C@@]2(O)[C@H](O)[C@H](O)[C@H](O)C[C@H]2N1Cc1ccc(C)s1`, the Potency entry was “inactive”. Take `CCC(CCC(C)C1CCC2C3CC=C4CC(O)CC[C@@]4(C)C3CC[C@@]12C)C(C)C` (stereo not given in full): the Potency result is “inactive”. On the same count and under the same terms, with `COc1c(C)c2c(c(O)c1C/C=C(\C)CCC(=O)O)C(=O)OC2` the figure was 12.6 µM (active) and 25.1 µM (active); with `CCOC(=O)c1ccc(N2C(=O)CC(Sc3nc(O)c(CC)c(=O)[nH]3)C2=O)cc1` (stereo not given), “inactive”.

`Cc1cccc(CNc2ccnc(-c3cccnc3)n2)c1`: the Potency entry is “inactive”. Regarding `CC(C)=CC1C(C(=O)O)C1(C)C` (stereo not given), the Potency entry is “inactive”. On to `COCCn1c(=O)[nH]c2cc(C(=O)NCc3cccnc3)ccc2c1=O`, for which the Potency is 31.6 µM (active). In the case of `CCOC(=O)N1CCN(C(=O)c2n[nH]c(=O)c3ccccc23)CC1`, the Potency result was “inactive”. Consider `CC(C)[C@H](CO)Nc1nc(Nc2cc(N)cc(Cl)c2)c2ncn(C(C)C)c2n1`, for which the Potency result is “inactive”.

As to `C=CC(=O)OCCOCCOCCOCCOC(=O)C=C`, the Potency result is “inactive”. As for `O=C(OCCN1CCOCC1)C1(c2ccccc2)CCCCC1`, the Potency entry is “inactive”.

With `O=C(O)c1ccc(C(=O)O)c2c(C(=O)O)ccc(C(=O)O)c12`, the activity change, negative = inhibition is -1.54% [at 11.4 µM] (inactive).

With `CCOC(=O)N1CCN(C(=O)c2cc3c(ccc4ccccc43)oc2=O)CC1`, the Potency is 31.6 µM (active). For `COc1cccc(Nc2ncc3ncc(=O)n(C4CC4)c3n2)c1`, the Potency entry is “inactive”.

As for `Cc1ccc2c(NC(=O)C3CC3)cccc2n1`, the Potency result is “inactive”.

As to `O=C(NCCCN1CCN(C2CCCCC2)CC1)Nc1ccccc1C(F)(F)F`, the Potency entry was “inactive”. As to `COC(=O)c1ccc(S(=O)(=O)c2ccc(C(=O)OC)s2)s1`, the Potency result was “inactive”. Turning to `Cc1cc(NC(=O)CSc2nnc(-c3ccc(Cl)s3)o2)no1`, the Potency was 31.6 µM (active). Turning to `CCOC(=O)C1CCCCN1Cc1ccc(OC)c(OC)c1OC` (stereo not given), the Potency entry was “inactive”. For `O=C1CCc2cc(S(=O)(=O)N3CCC(C(=O)NCc4ccccc4Cl)CC3)ccc2N1`, the Potency entry was “inactive”. Same read-out and setting: with `COC(=O)c1ccc(N(CC(=O)NC2CCCC2)C(=O)CNC(=O)c2ccco2)cc1` the entry was “inactive”; with `O=C(Nc1cccnc1)c1ccc2c(c1)OCO2`, “inactive”; with `CCC(c1nnnn1Cc1ccccc1)N(Cc1cc2cc(OC)ccc2[nH]c1=O)CC1CCCO1` (stereo not given), “inactive”.

Regarding `Cc1noc(C)c1-c1nc(Nc2ccccc2)c2ccccc2n1`, the Potency is 20 µM (active). On the same count and under the same terms, as for `COc1cccc(C2/C(=C(/O)c3ccncc3)C(=O)C(=O)N2CCCN(C)C)c1` (stereo not given), the entry is “inactive”. On to `CN(C)CCCCNC(=O)c1ccc(Cc2nc3ccccc3[nH]2)cc1`, for which the Potency result is “inactive”.

Regarding `CN(c1ccc(C(=O)NCCC2=CCCCC2)cc1)S(C)(=O)=O`, the Potency entry is “inactive”. Turning to `COc1ccc(NC(=O)CN2CCN(S(=O)(=O)c3ccc(F)cc3)CC2)cc1Cl`, the Potency result was “inactive”. For the compound `OCCN1CCN(CC/C=C2\c3ccccc3Sc3ccc(C(F)(F)F)cc32)CC1`, the Potency result is “inactive”.

Regarding `CCn1c(=N)n(CC(=O)c2cccc(OC)c2)c2ccccc21`, the Potency result was “inactive”. `O=C(Cn1c(=O)sc2ccccc21)Nc1nc2c(s1)CCCC2`: the Potency entry is “inactive”. In the case of `O=c1cc(CO)oc(CN2CCC(Cc3ccccc3)CC2)c1O`, the Potency entry is “inactive”. Turning to `CC(C)CO/N=C1/C[C@@H](O)[C@@H](O)[C@@H]2[C@@H]3C(=O)N(C[C@@H]4CCCO4)C(=O)[C@H]3CC[C@@H]12`, the activity change, negative = inhibition is 9.42% [at 11.4 µM] (inactive). Take `CCOC(=O)[C@]1(C(/C=C/c2ccco2)NC(=O)OC)CCCC1=O` (stereo not given in full): the activity change, negative = inhibition was -2.18% [at 11.4 µM] (inactive). For `CCOC(=O)N1CCN(C(=O)c2cn(C)c3ccc(S(=O)(=O)N4CCCC4)cc3c2=O)CC1`, the Potency entry was “inactive”.

`COc1ccc(OC)c(C(=O)CSc2nnc(-c3cccs3)o2)c1`: the Potency is 31.6 µM (active). Take `N#Cc1cccc(-c2nc3cnc(N4CCNCC4)nc3n(C3CC3)c2=O)c1`: the Potency was 3.98 µM (active).

As for `CCN(Cc1cc2cc(C)ccc2[nH]c1=O)S(=O)(=O)c1ccccc1`, the Potency result is “inactive”.

As to `O=C(Nc1cccc(F)c1)c1ccc(S(=O)(=O)N2CCCC2)cc1`, the Potency entry was “inactive”.

In the case of `COCCn1c(=O)c(-c2ccc(OC)cc2)nc2cnc(Oc3cccc(Cl)c3)nc21`, the Potency entry was “inactive”.

As for `COc1ccccc1Cn1c(=S)[nH]c2cc(C(=O)N3CCN(C)CC3)ccc2c1=O`, the Potency result is “inactive”. The same measure, in the same setting: as for `CC(=O)NCCc1ccc(S(=O)(=O)N(C)C2CCS(=O)(=O)C2)cc1` (stereo not given), the entry is “inactive”; as for `COCCNC(=O)COc1ccc(C)c(C)c1`, “inactive”; as for `CC1(C)Cc2cccc(OCC(=O)Nc3nccs3)c2O1`, “inactive”. With `COCCn1nnnc1C(c1cc2ccc(OC)cc2[nH]c1=O)N1CCc2ccccc2C1` (stereo not given), the Potency entry is “inactive”. Take `O=C(O)c1ccc(NC(=O)c2cccs2)cc1`: the Potency result is “inactive”. Same read-out and setting: with `O=C(Nc1nc(-c2ccncc2)cs1)C1COc2ccccc2O1` (stereo not given) the figure was 31.6 µM (active); with `COC(=O)c1cccc(NC(=O)CSc2nc(C)cc(=O)[nH]2)c1`, “inactive”. As for `COc1cccc(N2CCN(C3CC(=O)N(c4ccc(Cl)cc4)C3=O)CC2)c1` (stereo not given), the Potency result is “inactive”. For the compound `Cc1cc(C)c2cc(CN(Cc3cccs3)Cc3nnnn3CC3CCCO3)c(=O)[nH]c2c1` (stereo not given), the Potency entry was “inactive”. For `COc1ccccc1N1CCN(C(=O)CSc2nnc(-c3ccoc3C)o2)CC1`, the Potency entry was “inactive”. With `CNc1nc(-c2ccccc2OC)nc2ccccc12`, the Potency entry is “inactive”. Same read-out and setting: with `CSc1sc(C)cc1C1C(C#N)=C(N)N(c2cccnc2)C2=C1C(=O)CCC2` (stereo not given) the figure was 15.8 µM (active); with `CCC(C(=O)NC1CCCC1)N(C(=O)c1snc(C(N)=O)c1N)c1ccc2c(c1)OCCO2` (stereo not given), “inactive”; with `COc1cccc(-c2cc(NCCc3c[nH]c4ccc(OC)cc34)ncn2)c1`, “inactive”. As for `CO[C@H]1COC(=O)[C@@H](C)NC(=O)C/C=C\[C@@H](C)[C@H](OC)COC(=O)C/C=C\[C@@H]1C`, the activity change, negative = inhibition was -0.943% [at 11.4 µM] (inactive).
